This passage reports outcome and AC50 results from PubChem BioAssay (EPA / NIEHS).

A short description of assay [1]: ATG_GLI_CIS: Attagene CIS-FACTORIAL HepG2 Assay for human Zinc Finger Protein GLI1 (AID 2282945). The note with it: HepG2, Attagene cis-factorial reporter mRNA, GLI element; actives raise or lower the signal. Put shortly:
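Bidirectional curve fits relative to DMSO, using reporter mRNA levels from RT-PCR plus capillary electrophoresis. Cells were HepG2 transiently carrying cis-regulated reporter constructs, harvested 24 h after dosing.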

In assay [2] the target is Bile acid receptor (Homo sapiens) (UniProt Q96RI1). Put plainly: ATG_IR1_CIS: Attagene CIS-FACTORIAL HepG2 Assay for human Nuclear Receptor Subfamily 1 Group H Member 4 (NR1H4), IR1 submotif (AID 2282946). The note with it: IR1 reporter transcription, actives raise or lower the signal. In short, it runs like this:
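Cells (human HepG2) carry transiently transfected cis-promoter reporter transcription units. Compounds are incubated 24 h, total RNA is reverse-transcribed and amplified, and labelled fragments are resolved by capillary electrophoresis. Curves use DMSO as baseline.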

A short description of assay [3]: ATG_GRE_CIS: Attagene CIS-FACTORIAL HepG2 Assay for human Glucocorticoid Response Elements (GRE) (AID 2282947). The note with it: HepG2 GRE cis-reporter, Attagene multiplex mRNA; actives raise or lower the signal. Put shortly:
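Assay uses human hepatoma HepG2 cells transfected with cis-promoter reporter units, exposed 24 h. mRNA from reporters detected by RT-PCR plus capillary electrophoresis; DMSO serves as negative control and baseline.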

Assay [4] is described as follows: ATG_ISRE_CIS: Attagene CIS-FACTORIAL HepG2 Assay for human Interferon Regulatory Factor 1 (IRF1) binding to an Interferon-Stimulated Response Element (ISRE) (AID 2282948). The note with it: HepG2 ISRE cis-reporter (Attagene), mRNA transcription readout; actives raise or lower the signal. Put shortly: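 Transiently transfected HepG2 cells carrying cis-element reporter units, dosed 24 hours. Reporter mRNA quantified by RT-PCR, fluorescent primer extension, HpaI digestion and capillary electrophoresis. Bidirectional fitting relative to DMSO.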

A short description of assay [5]: ATG_M_32_CIS: Attagene CIS-FACTORIAL HepG2 Assay for M32 Transcription Factor (Internal Marker) (AID 2282949).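 Further: background control marker of the multiplexed CIS panel rather than a real target.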 The note with it: HepG2 Attagene cis-factorial M32 reporter, mRNA; actives raise or lower the signal. In short, it runs like this:
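Internal background marker read-out: RT-PCR/capillary electrophoresis fluorescence of reporter transcripts from transiently transfected HepG2 cells after 24 h chemical exposure. Activity fitted bidirectionally relative to DMSO negative control.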

Assay [6] can be described thus: ATG_M_06_CIS: Attagene CIS-FACTORIAL HepG2 Assay for M06 Transcription Factor (Internal Marker) (AID 2282950). The note with it: HepG2 Attagene CIS-FACTORIAL M06 internal marker reporter; actives raise or lower the signal. In short, it runs like this: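 Internal background marker within multiplexed cis-reporter HepG2 system. Cells transiently transfected, dosed 24 h; reporter mRNA measured by RT-PCR, HpaI digestion and capillary electrophoresis. Bidirectional fit relative to DMSO.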

In assay [7] the target is Hypoxia-inducible factor 1-alpha (Homo sapiens) (UniProt Q16665). Put plainly: ATG_HIF1a_CIS: Attagene CIS-FACTORIAL HepG2 Assay for human Hypoxia Inducible Factor 1 (HIF1A) (AID 2282951). The note with it: HepG2 Attagene cis-factorial HIF1a reporter transcription; actives raise or lower the signal. In short, it runs like this: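 HepG2, transient cis-reporter library, 24 h dosing. RNA → RT (oligo dT) → PCR → 6-FAM primer extension → HpaI → CE. Bidirectional curve fit vs DMSO.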

The target of assay [8] is Hepatocyte nuclear factor 6 (Homo sapiens) (UniProt Q9UBC0). Put plainly: ATG_HNF6_CIS: Attagene CIS-FACTORIAL HepG2 Assay for human Hepatocyte Nuclear Factor 6 (HNF6) (AID 2282952). The note with it: HepG2 Attagene cis-factorial HNF6 reporter transcription; actives raise or lower the signal. Put shortly:
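HepG2 cells transiently transfected with cis-element-driven multiplexed reporter units measuring endogenous transcription factor activity. After 24 h exposure, reporter mRNA quantified by RT-PCR, FAM-labelled fragments and capillary electrophoresis; bidirectional fitting versus DMSO.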

The target of assay [9] is Heat shock factor protein 1 (Homo sapiens) (UniProt Q00613). Nature of the assay: ATG_HSE_CIS: Attagene CIS-FACTORIAL HepG2 Assay for human Heat Shock Transcription Factor 1 (HSE) (AID 2282953). The note with it: HepG2 HSE cis-reporter, Attagene RNA transcription; actives raise or lower the signal. In short, it runs like this: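 HepG2 cells transfected with cis-promoter reporter units sensing endogenous transcription factor activity; reporter mRNA quantified 24 h post-dose by RT-PCR and capillary electrophoresis of 6-FAM-labelled products. Bidirectional fitting against DMSO.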

Assay [10] in a line: ATG_MRE_CIS: Attagene CIS-FACTORIAL HepG2 Assay for human Metal Responsive Element (MRE) (AID 2282954). The note with it: HepG2 MRE cis-reporter transcription, Attagene multiplex; actives raise or lower the signal. In short, it runs like this:
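After a 24 h chemical exposure, transiently transfected HepG2 cells yield RNA whose reporter sequences are amplified, FAM-labelled and sized by capillary electrophoresis. Curves are fitted bidirectionally relative to DMSO.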

A short description of assay [11]: ATG_PBREM_CIS: Attagene CIS-FACTORIAL HepG2 Assay for human Phenobarbital-responsive Enhancer Module (PBREM) (AID 2282955). The note with it: HepG2 PBREM cis-reporter, Attagene multiplexed transcription; actives raise or lower the signal. In short, it runs like this:
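HepG2, transient MRTU transfection, 24 h dosing; RNA → oligo(dT) RT → PCR → 6-FAM extension → HpaI → CE. Bidirectional fit vs DMSO.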

For assay [12], the target named is Paired box protein Pax-6 (Homo sapiens) (UniProt P26367). Nature of the assay: ATG_Pax6_CIS: Attagene CIS-FACTORIAL HepG2 Assay for human Paired Box 6 (PAX6) (AID 2282956). The note with it: HepG2 CIS-FACTORIAL PAX6 reporter transcription, RNA readout; actives raise or lower the signal. In short, it runs like this:
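HepG2 cells transiently transfected with cis-promoter-driven multiplexed reporter units sensing endogenous transcription factor activity; 24 h chemical exposure. Reporter mRNA quantified by RT-PCR, 6-FAM labelling, HpaI digestion and capillary electrophoresis; bidirectional fit versus DMSO baseline.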

Assay [13] can be described thus: ATG_PXRE_CIS: Attagene CIS-FACTORIAL HepG2 Assay for human Pregnane X Receptor Element (PXRE) (AID 2282957). The note with it: HepG2 Attagene CIS-FACTORIAL PXRE reporter, mRNA; actives raise or lower the signal. In short, it runs like this: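 HepG2 cells transiently transfected with cis-element-driven multiplexed reporter units; after 24 h chemical exposure, reporter mRNA measured by RT-PCR, 6-FAM labelling, HpaI digestion and capillary electrophoresis. Bidirectional fitting relative to DMSO.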

The nature of assay [14]: ATG_RORE_CIS: Attagene CIS-FACTORIAL HepG2 Assay for human RAR-related Orphan Receptor Element (RORE) (AID 2282959). The note with it: HepG2 Attagene cis-factorial RORE reporter, mRNA; actives raise or lower the signal. In short, it runs like this: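 Multiplexed reporter assay measuring mRNA induction from a cis promoter element in transiently transfected HepG2 cells after 24 h treatment. Detection via RT-PCR and capillary electrophoresis fluorescence; DMSO serves as baseline.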

Assay [15] is described as follows: ATG_Sox_CIS: Attagene CIS-FACTORIAL HepG2 Assay for human SRY-box transcription factor (SOX) (AID 2282960). The note with it: HepG2 Attagene cis-factorial SOX reporter, mRNA; actives raise or lower the signal. In short, it runs like this:
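Cells were transfected with reporter constructs under cis-regulatory promoters, then exposed to chemicals for 24 h. Reporter transcripts were quantified by fluorescence after RT-PCR and capillary electrophoresis; activity was fitted in both directions against DMSO.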

For assay [16], the target named is Transcription factor Sp1 (Homo sapiens) (UniProt P08047). Nature of the assay: ATG_Sp1_CIS: Attagene CIS-FACTORIAL HepG2 Assay for human Specificity Protein 1 (Sp1) (AID 2282961). The note with it: HepG2 Sp1 cis-reporter transcription, actives raise or lower the signal. In short, it runs like this:
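Measures mRNA induction of an Sp1-linked reporter in HepG2 cells 24 h post-dosing. Multiplexed reporters read by RT-PCR and capillary electrophoresis; DMSO serves as negative control and baseline.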

A short description of assay [17]: ATG_SREBP_CIS: Attagene CIS-FACTORIAL HepG2 Assay for human Sterol Regulatory Element Binding (SREBP) (AID 2282962). The note with it: HepG2 Attagene cis-factorial SREBP reporter, mRNA; actives raise or lower the signal. In short, it runs like this:
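HepG2 cells transiently transfected with multiplexed cis-promoter reporter units sensing endogenous transcription factors; reporter mRNA measured 24 h after dosing by RT-PCR, 6-FAM labeling, HpaI digestion and capillary electrophoresis. Bidirectional fit versus DMSO.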

Assay [18] has as its target Signal transducer and activator of transcription 3 (Homo sapiens) (UniProt P40763). Put plainly: ATG_STAT3_CIS: Attagene CIS-FACTORIAL HepG2 Assay for human Signal Transducer and Activator of Transcription 3 (STAT3) (AID 2282963). The note with it: HepG2, Attagene cis-factorial STAT3 reporter transcription; actives raise or lower the signal. Put shortly: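 After a 24 h compound incubation, total RNA from MRTU-transfected HepG2 cells was converted to cDNA and reporter sequences PCR-amplified, labelled and profiled by capillary electrophoresis. Gain and loss of signal were referenced to DMSO.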

A short description of assay [19]: ATG_TA_CIS: Attagene CIS-FACTORIAL HepG2 Assay for human TA Basal Promoter (AID 2282964). The note with it: HepG2 Attagene CIS-factorial TA basal promoter reporter; actives raise or lower the signal. In short, it runs like this: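 HepG2 cells transiently transfected with multiple reporter units under cis promoter elements, reporting endogenous transcription factor activity; this endpoint tracks the TA basal promoter as background control. Reporter mRNA after 24 h dosing measured by RT-PCR/capillary electrophoresis; bidirectional fits versus DMSO.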

Assay [20] is described as follows: ATG_PPRE_CIS: Attagene CIS-FACTORIAL HepG2 Assay for human Peroxisome Proliferator-activated Response Element (PPRE) (AID 2282958). The note with it: HepG2 PPRE cis-element reporter, Attagene transcription factor profiling; actives raise or lower the signal. Put shortly:
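Transcript-level reporter induction in transfected HepG2 cells after 24 h chemical exposure, quantified by fluorescence from RT-PCR products separated by capillary electrophoresis.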

Active and inactive are the calls of the source. How the source made its calls: active means hit-call score of the fitted dose curve at least 0.9, where 1 is the maximum; inactive means score below 0.9.

Hepatocyte nuclear factor 6 (Homo sapiens), sequence (Q9UBC0 whole entry, looked up, the tested form may be a part): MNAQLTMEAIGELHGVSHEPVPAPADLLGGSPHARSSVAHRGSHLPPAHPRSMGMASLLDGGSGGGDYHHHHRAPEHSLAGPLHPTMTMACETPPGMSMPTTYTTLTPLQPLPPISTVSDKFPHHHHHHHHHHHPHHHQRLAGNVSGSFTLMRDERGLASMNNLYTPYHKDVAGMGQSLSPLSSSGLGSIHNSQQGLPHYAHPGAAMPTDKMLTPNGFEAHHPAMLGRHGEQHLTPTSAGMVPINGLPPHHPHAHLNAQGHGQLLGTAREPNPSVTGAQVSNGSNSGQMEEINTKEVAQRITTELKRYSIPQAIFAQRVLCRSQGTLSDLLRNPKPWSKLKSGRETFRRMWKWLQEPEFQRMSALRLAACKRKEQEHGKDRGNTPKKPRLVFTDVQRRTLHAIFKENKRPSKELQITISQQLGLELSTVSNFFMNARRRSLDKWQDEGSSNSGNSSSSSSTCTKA
Paired box protein Pax-6 (Homo sapiens), sequence (P26367 whole entry, looked up): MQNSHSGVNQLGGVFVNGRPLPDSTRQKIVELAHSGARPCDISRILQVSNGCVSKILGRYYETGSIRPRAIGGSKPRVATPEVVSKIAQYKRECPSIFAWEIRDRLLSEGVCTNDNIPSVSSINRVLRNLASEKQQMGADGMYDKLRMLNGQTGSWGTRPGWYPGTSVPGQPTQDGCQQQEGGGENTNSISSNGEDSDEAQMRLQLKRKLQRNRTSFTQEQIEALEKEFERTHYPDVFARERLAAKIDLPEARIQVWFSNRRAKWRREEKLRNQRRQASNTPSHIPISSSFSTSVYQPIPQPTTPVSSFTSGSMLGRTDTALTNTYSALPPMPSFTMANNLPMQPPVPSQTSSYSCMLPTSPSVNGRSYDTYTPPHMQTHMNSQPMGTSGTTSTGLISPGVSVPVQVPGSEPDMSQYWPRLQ
Bile acid receptor (Homo sapiens), sequence (Q96RI1 whole entry, looked up, the tested form may be a part): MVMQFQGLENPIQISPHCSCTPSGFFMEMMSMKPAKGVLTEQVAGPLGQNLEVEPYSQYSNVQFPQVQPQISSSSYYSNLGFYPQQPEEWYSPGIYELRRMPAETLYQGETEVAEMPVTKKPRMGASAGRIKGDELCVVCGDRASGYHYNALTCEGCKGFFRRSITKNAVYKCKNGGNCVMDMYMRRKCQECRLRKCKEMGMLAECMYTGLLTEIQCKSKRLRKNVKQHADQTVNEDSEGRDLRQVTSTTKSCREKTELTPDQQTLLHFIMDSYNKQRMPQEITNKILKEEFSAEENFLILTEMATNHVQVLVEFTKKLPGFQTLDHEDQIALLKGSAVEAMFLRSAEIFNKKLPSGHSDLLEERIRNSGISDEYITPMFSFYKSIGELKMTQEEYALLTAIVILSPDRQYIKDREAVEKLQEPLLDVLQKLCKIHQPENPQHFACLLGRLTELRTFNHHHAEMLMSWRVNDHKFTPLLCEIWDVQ
Signal transducer and activator of transcription 3 (Homo sapiens), sequence (P40763 whole entry, looked up): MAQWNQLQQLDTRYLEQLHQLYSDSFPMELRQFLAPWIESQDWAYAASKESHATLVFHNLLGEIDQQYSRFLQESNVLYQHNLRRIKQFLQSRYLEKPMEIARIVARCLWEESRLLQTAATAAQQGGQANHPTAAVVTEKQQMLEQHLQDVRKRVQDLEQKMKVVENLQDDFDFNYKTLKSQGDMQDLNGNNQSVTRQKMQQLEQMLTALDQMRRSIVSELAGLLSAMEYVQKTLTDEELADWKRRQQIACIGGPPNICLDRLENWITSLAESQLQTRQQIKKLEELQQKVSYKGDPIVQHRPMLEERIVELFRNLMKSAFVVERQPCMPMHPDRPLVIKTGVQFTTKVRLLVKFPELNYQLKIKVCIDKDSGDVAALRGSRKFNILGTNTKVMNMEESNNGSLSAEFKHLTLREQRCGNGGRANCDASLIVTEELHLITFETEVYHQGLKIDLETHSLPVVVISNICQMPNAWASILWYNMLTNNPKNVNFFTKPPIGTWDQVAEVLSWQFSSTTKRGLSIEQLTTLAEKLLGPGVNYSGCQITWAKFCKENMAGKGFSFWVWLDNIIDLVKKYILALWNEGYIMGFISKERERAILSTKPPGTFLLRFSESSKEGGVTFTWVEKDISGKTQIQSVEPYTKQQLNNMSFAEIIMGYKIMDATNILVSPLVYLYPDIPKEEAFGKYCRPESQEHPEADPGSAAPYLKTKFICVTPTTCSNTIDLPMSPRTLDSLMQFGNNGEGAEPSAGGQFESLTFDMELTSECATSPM
Transcription factor Sp1 (Homo sapiens), sequence (P08047 whole entry, looked up): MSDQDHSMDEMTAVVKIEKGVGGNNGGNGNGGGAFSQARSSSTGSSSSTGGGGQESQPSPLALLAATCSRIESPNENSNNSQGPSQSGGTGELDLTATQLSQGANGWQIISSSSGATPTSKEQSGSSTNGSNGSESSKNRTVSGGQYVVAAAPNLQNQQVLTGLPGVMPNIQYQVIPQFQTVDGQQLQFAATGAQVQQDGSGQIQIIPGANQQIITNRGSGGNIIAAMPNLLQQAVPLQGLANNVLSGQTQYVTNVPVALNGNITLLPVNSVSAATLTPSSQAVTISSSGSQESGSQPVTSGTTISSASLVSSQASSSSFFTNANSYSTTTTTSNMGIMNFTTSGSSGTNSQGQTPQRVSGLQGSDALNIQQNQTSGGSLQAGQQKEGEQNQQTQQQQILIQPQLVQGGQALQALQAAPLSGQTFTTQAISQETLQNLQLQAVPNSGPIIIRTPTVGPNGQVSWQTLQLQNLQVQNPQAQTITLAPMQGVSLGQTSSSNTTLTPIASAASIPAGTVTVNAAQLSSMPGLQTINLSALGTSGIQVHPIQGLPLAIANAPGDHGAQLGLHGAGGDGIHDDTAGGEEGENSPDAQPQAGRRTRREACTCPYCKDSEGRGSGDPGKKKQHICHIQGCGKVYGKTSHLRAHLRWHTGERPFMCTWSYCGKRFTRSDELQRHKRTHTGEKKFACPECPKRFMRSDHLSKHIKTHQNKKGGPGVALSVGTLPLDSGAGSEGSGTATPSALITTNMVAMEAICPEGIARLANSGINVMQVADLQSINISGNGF
Heat shock factor protein 1 (Homo sapiens), sequence (Q00613 whole entry, looked up): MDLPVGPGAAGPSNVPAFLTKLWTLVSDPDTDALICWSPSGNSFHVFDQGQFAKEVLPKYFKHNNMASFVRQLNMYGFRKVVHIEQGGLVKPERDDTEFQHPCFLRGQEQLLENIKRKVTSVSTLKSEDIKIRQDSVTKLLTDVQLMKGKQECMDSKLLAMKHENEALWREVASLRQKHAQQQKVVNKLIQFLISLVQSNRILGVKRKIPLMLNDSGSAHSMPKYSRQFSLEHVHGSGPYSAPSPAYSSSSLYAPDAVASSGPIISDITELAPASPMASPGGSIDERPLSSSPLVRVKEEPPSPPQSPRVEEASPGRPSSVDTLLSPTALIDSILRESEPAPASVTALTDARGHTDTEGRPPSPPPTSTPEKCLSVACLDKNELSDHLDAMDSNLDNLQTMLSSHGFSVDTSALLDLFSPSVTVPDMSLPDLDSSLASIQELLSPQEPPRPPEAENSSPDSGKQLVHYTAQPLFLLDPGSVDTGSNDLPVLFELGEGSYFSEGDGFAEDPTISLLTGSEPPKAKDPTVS
Hypoxia-inducible factor 1-alpha (Homo sapiens), sequence (Q16665 whole entry, looked up): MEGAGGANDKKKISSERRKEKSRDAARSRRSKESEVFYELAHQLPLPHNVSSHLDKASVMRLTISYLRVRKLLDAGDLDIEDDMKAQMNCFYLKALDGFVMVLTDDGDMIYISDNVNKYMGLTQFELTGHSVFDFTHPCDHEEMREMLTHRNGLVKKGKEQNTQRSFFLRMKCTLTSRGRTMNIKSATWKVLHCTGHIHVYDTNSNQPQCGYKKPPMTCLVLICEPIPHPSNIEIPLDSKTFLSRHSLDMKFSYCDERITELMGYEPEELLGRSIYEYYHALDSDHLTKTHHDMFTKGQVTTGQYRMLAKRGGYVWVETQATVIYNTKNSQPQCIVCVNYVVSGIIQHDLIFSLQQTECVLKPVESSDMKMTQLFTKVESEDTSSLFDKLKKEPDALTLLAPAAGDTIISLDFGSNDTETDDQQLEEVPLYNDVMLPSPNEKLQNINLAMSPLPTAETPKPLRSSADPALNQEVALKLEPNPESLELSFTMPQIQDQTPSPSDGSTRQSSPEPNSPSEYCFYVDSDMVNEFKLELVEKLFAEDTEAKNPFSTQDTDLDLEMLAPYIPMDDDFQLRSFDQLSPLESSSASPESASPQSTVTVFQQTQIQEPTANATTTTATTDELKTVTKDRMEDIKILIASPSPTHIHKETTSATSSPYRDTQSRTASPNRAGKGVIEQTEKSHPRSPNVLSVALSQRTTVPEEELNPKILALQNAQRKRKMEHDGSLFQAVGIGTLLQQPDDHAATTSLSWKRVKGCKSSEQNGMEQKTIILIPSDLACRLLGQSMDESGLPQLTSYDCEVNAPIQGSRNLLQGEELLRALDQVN

As for `CCCCN(CCCC)CCCC`, the call in [1], in assay [2], in assay [3], in assay [4], in assay [5] and in [6] was inactive. The result in [7], in assay [8], in assay [9], in assay [10], in assay [11] and in assay [12] was inactive. Also, the compound was called inactive in [14], in assay [15], in assay [16], in assay [17], in [18] and in [19]. Also, the AC50 in assay [13] was 26.5 µM (active).
Regarding `Oc1ccc2ccccc2c1N=Nc1ccccc1`, the result in assay [1], in [2], in [4], in assay [5], in assay [6] and in [8] was inactive. Also, the call in assay [9], in assay [12], in assay [16], in assay [17], in assay [18] and in assay [19] was inactive. The concentration at half-maximal activity (AC50) in assay [7] is 1.24 µM (active); in assay [10], 2.47 µM (active); in assay [11], 5.39 µM (active); in assay [13], 7.05 µM (active); in assay [14], 2 µM (active).
As for `CC(C)c1ccc(C(=O)N=C(N)N)cc1S(C)(=O)=O`, the outcome in assay [1], in [3], in assay [4], in assay [5], in assay [6] and in assay [7] was inactive. For the same compound, the result in assay [8], in [9], in assay [10], in [11], in assay [12] and in [14] was inactive. Moreover, the result in [16], in assay [17], in [18] and in assay [19] was inactive. Also, in [13], the concentration at half-maximal activity (AC50) was 31.7 µM (active).
With `CC(CO)OC(C)CO` (stereo not given) (tested in a mixture with another compound), the call in [1], in assay [2], in [3], in assay [4], in assay [5] and in [6] was inactive. The call in assay [8], in assay [9], in assay [10], in assay [12], in assay [13] and in [20] was inactive. Also, the compound was called inactive in assay [16], in [17], in assay [18] and in [19]. In addition, the concentration at half-maximal activity (AC50) in assay [7] is 4.72 µM (active).

What is called AC50 is the concentration at which the activity in the assay is half-maximal.
